Screening data: PubChem, several laboratories
This is a sample that favours compounds with a hit; in the whole collection about 2.4% have one here.
Rpn11 inh: inhibitors of human proteasome Rpn11; O00487; human 26S proteasome, Ub4-pepOG fluorescence polarization; 20S core pre-blocked with epoxomicin; inhibition, % at 20 µM; actives 0.59% (n = 360,000); AID 588493;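 active = inhibition at 20 µM, scaled to each plate's controls, above about 33%, limit read from the data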
PREPL inh: inhibitors of human prolyl oligopeptidase-like enzyme PREPL | Q4J6C6 | recombinant PREPL, fluorescence polarization activity-based probe | inhibition, % at 5.96 µM | actives 0.68% (n = 320,000) | AID 2751
NadD block: NadD (S. aureus) enzyme inhibition; actives 0.78% (n = 360,000); inhibition, % at 20 µM; purified NadD enzyme, colorimetric absorbance read-out; in the data active = inhibition above about 26%
PP1 inh: PP1-alpha (human) inhibition in PP5 counter-screen; P62136; purified PP1alpha, OMFP fluorescence; inhibition, % at 6.7 µM; actives 0.9% (n = 320,000);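 active = inhibition above the mean inhibition of all tested compounds plus 3 SD, computed separately for each screening campaign, cut at about 15% in these data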
Target sequence (P62136 whole entry, looked up): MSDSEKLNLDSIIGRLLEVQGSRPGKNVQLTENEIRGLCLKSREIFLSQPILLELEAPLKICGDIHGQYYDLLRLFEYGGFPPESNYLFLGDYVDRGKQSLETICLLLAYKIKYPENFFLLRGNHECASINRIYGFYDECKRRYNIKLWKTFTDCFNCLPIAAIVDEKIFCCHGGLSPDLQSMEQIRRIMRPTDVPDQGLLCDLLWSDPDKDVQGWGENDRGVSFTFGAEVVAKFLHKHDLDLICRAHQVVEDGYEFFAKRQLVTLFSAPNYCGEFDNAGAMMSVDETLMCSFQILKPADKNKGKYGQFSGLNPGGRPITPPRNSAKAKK
PP5 primary: inhibitors of human protein phosphatase 5 (PP5); P53041; purified PP5c, OMFP substrate fluorescence; inhibition, % at 6.7 µM; actives 0.18% (n = 320,000); AID 1987;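 active = inhibition above the campaign's mean inhibition across all tested compounds plus 3 SD, cut at about 9.5% in these data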
PREPL inh cf: human PREPL inhibition, confirmation; shares compounds with PREPL inh; recombinant PREPL, fluorescence polarization activity probe; inhibition, % at 5.96 µM; actives 67% (n = 2,000)
Hits are given with their value; . = inactive; / = not tested or not shown. Cut-off read from the data, not from the text of the source, unless noted: active = inhibition above about 43%; inactive = the rest.

SMILES	Rpn11 inh	PREPL inh	NadD block	PP1 inh	PP5 primary	PREPL inh cf
O=C1c2cccnc2C(Nc2ccc(F)c(Cl)c2)N1Cc1cccs1 (stereo not drawn)	.	.	.	.	.	/
COc1ccccc1CNC(=O)CSc1cc(=O)n(C)c2ccccc12	.	.	.	.	.	/
COc1cc(NC(=O)CN2C(=O)NC(C)(c3ccc4ccccc4c3)C2=O)c(C)cc1[N+](=O)[O-] (stereo not drawn)	.	58	.	.	.	.
CN(CCO)c1ccc(-c2nn(C)c(=O)c3ccccc23)cc1[N+](=O)[O-]	.	.	.	.	.	/
COc1cc(/C=N/N=C(N)N)ccc1OCc1ccccc1Cl	.	49.4	.	.	.	48.4
CCOc1ccc(S(=O)(=O)NCCC(=O)N2CCN(C(C)=O)CC2)cc1	.	/	.	/	/	/
Cc1cccc(-c2cc(C(=O)Nc3sc(C)c(C)c3C(N)=O)c3ccccc3n2)c1	.	.	.	.	.	/
CC(=O)[C@]1(O)Cc2c(O)c3c(c(O)c2[C@@H](O[C@H]2C[C@H](N)[C@H](O)[C@H](C)O2)C1)C(=O)c1ccccc1C3=O	/	66	/	.	.	85
CCOC(=O)C1C(=O)NC(N2CCc3ccccc32)=NC1c1ccccc1 (stereo not drawn)	.	44	.	.	.	.
CN(C)c1ccc(/C=C/C(=O)c2ccc3c(c2)OCO3)cc1	/	52	.	.	.	.
N=C1/C(=C\c2ccc(OC(=O)c3ccccc3)cc2)C(=O)N=C2SC(N3CCOCC3)=NN12	.	61	.	.	.	.
COc1cccc(CNC(=O)c2cc(COc3c(F)cccc3F)on2)c1	.	50	.	.	.	.
Cc1ccc(C(=O)Oc2ccc(/C=C3\C(=N)N4N=C(N5CCOCC5)SC4=NC3=O)cc2)cc1	.	62	40	.	.	.
Nc1cc2c(cc1Cl)-c1ccccc1C2=NO	.	/	.	/	/	/
COc1ccc(C2CC(C)(c3ccc(OC)cc3)Nc3ccccc3N2)cc1 (stereo not drawn)	.	45	.	.	.	.
Cn1c(SCC(=O)Nc2ccc3c(c2)OCCO3)nnc1-c1ccncc1	.	.	.	.	.	/
Nc1c(C(=O)NC2CCCC2)c2nc3ccccc3nc2n1N	.	44	.	.	.	.
CCN(CC)CCn1c(=N)n(CC(O)c2ccc(OC)c(OC)c2)c2ccccc21 (stereo not drawn)	.	44	.	.	.	.
CCC(c1nnnn1Cc1ccco1)N(CCc1ccccc1)Cc1cc2cc(C)ccc2[nH]c1=O (stereo not drawn)	.	.	.	.	.	/
CN1CCN(c2ccc(CNC(=O)C3Cc4c(-c5ccc(Cl)cc5)ccnc4O3)cc2)CC1 (stereo not drawn)	.	/	.	/	/	/
CC(=O)c1ccccn1	.	.	.	.	.	/
COc1ccccc1C1C(C(C)=O)=C(O)C(=O)N1c1ccc(O)cc1 (stereo not drawn)	.	.	.	.	.	/
COc1cccc(-n2nnc3c(=O)n(Cc4ccc(C)cc4)cnc32)c1	.	.	.	.	.	/
O=[N+]([O-])c1ccc(N=Cc2ccc(Br)c([N+](=O)[O-])c2)cc1	.	.	.	.	.	/
CCOc1c(OC(C)=O)ccc(/C=C2\N=C(SCC)SC2=O)c1[N+](=O)[O-]	.	.	.	.	.	/
SMILES	Rpn11 inh	PREPL inh	NadD block	PP1 inh	PP5 primary	PREPL inh cf
COCCN1C=C2C(=O)C(C)(OC(=O)CCC(=O)OC)C(=O)C(Br)=C2C=C1c1ccc(OC)cc1 (stereo not drawn)	.	64	.	.	.	.
CCOc1cc2c(C#N)c(N(CC)CC)nc(N)c2c(N)n1	.	.	.	.	.	/
Cc1ccc(C)c(OCC(=O)N/N=C/c2ccc(N3CCOCC3)cc2)c1	.	/	.	/	/	/
C/C(=N\Nc1nc2ccccc2[nH]1)c1cc2ccccc2o1	.	76	.	.	.	72
CCN1/C(=C/C=C/c2oc3ccc(-c4ccccc4)cc3[n+]2CC)Oc2ccc(-c3ccccc3)cc21	.	66.5	43.7	.	.	.
COc1ccc(N2CCc3c(C)nc4c(OC)cc(OC)cc4c32)cc1	.	51.5	.	.	.	49.2
COc1ccc(C)cc1Nc1n[n+](-c2ccccc2)c(-c2ccc(OC)c(OC)c2OC)s1	.	53	.	.	.	60
O=C1OCCC1Sc1nnc(-c2ccc3c(c2)OCO3)o1 (stereo not drawn)	.	.	.	.	.	/
CCN1C(=O)[C@H]2[C@@H](c3ccc(-c4ccc(F)cc4)cc3)N3CCCC[C@@]3(C(=O)OC)[C@H]2C1=O	.	45	.	.	.	.
C#CCOCCOCCOCCNc1nc(N2CCN(C(=O)[C@H]([C@@H](C)CC)n3cc([C@@H](N)CO)nn3)CC2)nc(N2CCN(C(=O)[C@H](Cc3cc4ccccc4[nH]3)n3cc([C@@H](N)C(C)CC)nn3)CC2)n1 (stereo partly drawn)	/	48	/	.	.	49
COc1ccc(S(=O)(=O)Nc2ccc3c(c2)C(=O)N([C@H](C)CO)C[C@H](C)[C@@H](CN(C)C(=O)Nc2ccc(C(F)(F)F)cc2)O3)cc1	.	45	.	/	/	.
Cc1nnc(NC(=O)c2ccc(S(=O)(=O)N3CCCCC3C)cc2)o1 (stereo not drawn)	.	.	.	.	.	/
NC(=O)C1CCN(C(=O)C2CC(=O)N(Cc3ccccc3)C2)CC1 (stereo not drawn)	.	.	.	.	.	/
CCN1C(=O)[C@H]2[C@@H](c3ccc(-c4ccc(OC)cc4)cc3)N3CCC[C@@]3(C(=O)OC)[C@H]2C1=O	.	47	.	.	.	.
OC(c1ccc(-c2ccccc2)cc1)c1ncc(-c2ccccc2)[nH]1 (stereo not drawn)	.	/	.	/	/	/
Clc1ccc(OCc2nn3c(C4CCCCC4)nnc3s2)cc1	.	46	.	.	.	.
Cc1cccc(OCCOC(=O)CN2C(=O)NC3(CCCC3)C2=O)c1	.	.	.	.	.	/
Cc1nc(N(C)C2CCCCC2)c2nnn(Cc3ccc(F)cc3)c2n1	.	/	.	/	/	/
COc1ccc(/C=C2/C(=O)N(Cc3ccccc3)N=C2C)cc1	.	.	.	.	.	/
N#Cc1ccc(Oc2nc(C(N)=O)cc(-c3ccccc3)n2)cc1	.	.	.	.	.	/
Cc1ccc(Nc2nc(N/N=C/c3c[nH]c4ccccc34)nc(N3CCOCC3)n2)cc1	.	44	.	.	.	60
C=CCn1c(COc2ccccc2OC)nc2ccccc21	.	.	.	.	.	/
Cn1cccc1Cc1nnc(SCC(=O)N2CCN(c3ccccc3)CC2)n1-c1ccc(F)cc1	.	49	.	.	.	.
CC1=C(C(=O)N(C)C)CC(CC(=O)NC(c2ccccc2)c2ccccc2)C(=O)N1CCC1=CCCCC1 (stereo not drawn)	.	/	.	/	/	/
CC(=O)N1CCN(c2ccc(NCc3ccc(C)s3)cc2)CC1	.	54	.	.	.	.
N#CCN(CC#N)C(=O)C1c2ccccc2Oc2ccccc21	.	75	.	.	.	.
